Data taken from PubChem BioAssay (NCATS).
The source made the active and inactive calls. Calls follow the shape of the full dose curve.

target: Glucocorticoid receptor (Homo sapiens) (UniProt P04150); test: GR-EFC Redistribution (AID 451); conditions: CHO-K1 GR-EFC translocation, beta-gal luminescence, 2 h
Excerpt: NIH Molecular Libraries Screening Centers Network [MLSCN]
NIH Chemical Genomics Center [NCGC]
The glucocorticoid receptor (GR) is a cytoplasmic receptor that belongs to the nuclear receptor family of ligand-dependent transcription factors. Upon glucocorticoid binding to its receptor, the glucocorticoid-GR complex translocates into the nucleus, where it binds as a dimer to specific DNA sequences (glucocorticoid response elements), enhancing or suppressing transcription of a wide variety of glucocorticoid-responsive genes. In addition to their important roles in normal physiology and metabolism, glucocorticoids are administered exogenously as treatments for a wide variety of allergic, autoimmune, and neoplastic conditions. Identification of compounds that modulate aspects of GR signalling would be useful in dissecting glucocorticoid response pathways as well as developing GR modulators with more targeted clinical effects.
Traditionally, GR modulators have been identified using receptor binding or direct transactivation assays. However, assays for glucocorticoid-dependent nuclear translocation can also be used to screen for compounds affecting GR signaling.
Immunocytochemical staining has been used to assay for GR translocation, but is not suitable for high throughout screening due to the multiple reagent addition and wash steps required. Recently, a novel cell-based GR assay in Enzyme Fragment Complementation (EFC) format was developed by DiscoveRx (Fremont, CA). The assay uses EFC of b-galactosidase (b-gal) as an indicator of GR-translocation in engineered CHO-K1 biosensor cells. The enzyme acceptor (EA) fragment of b-gal resides in the nucleus , as designed through the use of a proprietary set of sequence additions and modifications. The small peptide enzyme donor (ED) fragment of b-gal is fused directly to the C-terminus of GR, and is localized in the cytoplasm is the absence of receptor signaling. Upon binding to a GR ligand, the complex translocates to the nucleus, where intact enzyme activity is restored by complementation and b-gal activity is detected. We optimized this GR-EFC assay in homogenous 1536-well plate assay format for high throughput screening.
NCGC Assay Protocol Summary:
CHO-K1 cells stably expressing NLS-enzyme acceptor fragment (EA) of b-gal and GR-enzyme donor (ED) fragment of b-gal were maintained in F12 medium (Invitrogen, Carlsbad, CA) at 37 Celsius degrees under a humidified atmosphere containing 5% CO2 and 95% air. The medium contained 10% FBS, 2 mM L-glutamine, 50 U/ml penicillin 50 ug/ml streptomycin, and 250 ug/ml hygromycin and 500 ug/ml G418 (Invitrogen).
GR-translocation was measured beta-gal enzyme activity using the PathHunter Detection Kit containing cell membrane permeablizing reagent and beta-gal substrate (DiscoveRx, Fremont, CA). All compounds were screened as titrations from 0.6 nM to 46 uM final concentration. The assay was performed in 1536-well format as follows:
5 uL cell suspension (1,000 cells)/well
Incubation at 37 Celsius degrees for two hours
1.25 uL 1X detection buffer from the kit supplied by DiscoveRx
Incubation at room temperature for one hour
Read plate in luminescence mode in ViewLux plate reader (PerkinElmer)
Keywords: NIH Roadmap, MLSCN, MLI, MLSMR, GR-EFC, GREFC, qHTS, NCGC
Potency is read from the fitted curve at half-maximal effect.

Sequence of Glucocorticoid receptor (Homo sapiens) (P04150 whole entry, looked up): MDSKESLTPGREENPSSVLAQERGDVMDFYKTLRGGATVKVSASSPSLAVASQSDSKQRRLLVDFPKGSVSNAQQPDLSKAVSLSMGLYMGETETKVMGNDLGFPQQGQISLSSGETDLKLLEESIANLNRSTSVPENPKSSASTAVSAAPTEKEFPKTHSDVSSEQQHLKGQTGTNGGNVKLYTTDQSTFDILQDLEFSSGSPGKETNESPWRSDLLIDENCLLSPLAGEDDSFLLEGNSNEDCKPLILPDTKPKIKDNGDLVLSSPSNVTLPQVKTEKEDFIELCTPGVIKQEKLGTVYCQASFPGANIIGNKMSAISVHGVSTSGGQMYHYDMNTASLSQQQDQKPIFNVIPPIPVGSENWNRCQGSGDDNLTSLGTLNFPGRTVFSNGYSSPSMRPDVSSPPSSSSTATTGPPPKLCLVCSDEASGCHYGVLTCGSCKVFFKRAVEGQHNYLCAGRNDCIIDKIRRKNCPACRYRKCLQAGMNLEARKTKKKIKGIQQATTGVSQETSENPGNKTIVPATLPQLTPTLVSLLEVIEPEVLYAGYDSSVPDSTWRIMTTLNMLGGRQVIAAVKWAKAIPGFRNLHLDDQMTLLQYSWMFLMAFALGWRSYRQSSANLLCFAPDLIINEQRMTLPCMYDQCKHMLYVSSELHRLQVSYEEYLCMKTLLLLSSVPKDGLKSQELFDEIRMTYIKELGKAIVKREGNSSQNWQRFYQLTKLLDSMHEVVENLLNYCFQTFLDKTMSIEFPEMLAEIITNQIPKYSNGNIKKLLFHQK

Compound | Potency
COc1ccc2[nH]c3c(c2c1)CCN=C3C | > 20.6 µM (inactive)
C=C(C)[C@H]1[C@H]2OC(=O)[C@@H]1[C@]1(O)C[C@H]3O[C@]34C(=O)O[C@H]2[C@]14C | > 46 µM (inactive)
CCCCCCCCCCCCCC(=O)O[C@H]1[C@@H](C)[C@@]2(O)[C@@H](C=C(CO)C[C@]3(O)C(=O)C(C)=C[C@@H]23)C2C(C)(C)[C@]21OC(C)=O (stereo not given in full) | > 46 µM (inactive)
COc1ccc2c(c1)[C@]13CCCC[C@@H]1[C@H](C2)N(C)CC3 | > 46 µM (inactive)
CCCC[N+]1(C)[C@@H]2CC(OC(=O)[C@@H](CO)c3ccccc3)C[C@H]1[C@H]1O[C@H]12 (stereo not given in full) | > 46 µM (inactive)
C[N+]1(C)CCO[C@@](O)(c2ccc(-c3ccc([C@]4(O)C[N+](C)(C)CCO4)cc3)cc2)C1 | > 46 µM (inactive)
C=C[C@@H]1CN2CC[C@H]1C[C@H]2[C@@H](O)c1ccnc2ccccc12 | > 46 µM (inactive)
CNc1ccc2oc(C[C@@H]3O[C@@]4(CC[C@H]3C)O[C@@H]([C@@H](C)C(=O)c3ccc[nH]3)[C@@H](C)C[C@H]4C)nc2c1C(=O)O | > 46 µM (inactive)
C[C@H]1CC[C@@H]2[C@@H](C)C(=O)O[C@H]3O[C@@]4(C)CC[C@@H]1[C@]32OO4 | > 46 µM (inactive)
CN(CCc1ccc(Cl)c(Cl)c1)[C@H]1CCCC[C@H]1N1CCCC1 | > 46 µM (inactive)
C=C1C/C(=C\C)C(=O)O[C@@H]2CCN3CC=C(COC(=O)[C@]1(C)O)[C@H]23 | > 46 µM (inactive)
C=C(C)[C@@H]1CN[C@H](C(=O)O)[C@H]1CC(=O)O | > 46 µM (inactive)
O[C@@H]1CCCC[C@H]1N1CCC(c2ccccc2)CC1 | > 46 µM (inactive)
CC[C@@H]1CN2CC[C@@H]1C[C@H]2[C@@H](O)c1ccnc2ccc(OC)cc12 | > 46 µM (inactive)
CC[C@]1(O)C(=O)OCc2c1cc1n(c2=O)Cc2cc3ccccc3nc2-1 | > 46 µM (inactive)
CCN(CC)c1ncnc2c1ncn2[C@@H]1O[C@@H](COP(=O)(O)OP(=O)(O)C(Br)(Br)P(=O)(O)O)[C@H](O)[C@H]1O | > 46 µM (inactive)
Ic1ccccc1CN[C@@H]1C2CCN(CC2)[C@H]1C(c1ccccc1)c1ccccc1 | > 46 µM (inactive)
OC[C@H]1CCCN2CCCC[C@@H]12 | > 46 µM (inactive)
NC(=O)c1ccc(OC[C@H](O)CN2CC=C(c3ccc(F)cc3)CC2)cc1 | > 46 µM (inactive)
Oc1cc2c(cc1O)[C@H]1c3ccccc3CN[C@@H]1CC2 | > 46 µM (inactive)

Compound | Potency
C[C@@H]1CCC/C=C\[C@H]2C[C@H](O)C[C@@H]2[C@H](O)/C=C\C(=O)O1 | > 46 µM (inactive)
CC[C@@]12CCCN3CC[C@@]4(c5ccc(OC)c(O)c5N(C(C)=O)[C@H]4CC1)[C@H]32 | > 46 µM (inactive)
CC[C@H]1CN2CC[C@@H]1C[C@@H]2[C@H](O)c1ccnc2ccccc12 | > 46 µM (inactive)
C=CCN1CC[C@@]23CCCC[C@@H]2[C@@H]1Cc1ccc(O)cc13 | > 46 µM (inactive)
O=c1ccc2cc(O[C@@H]3O[C@@H](CO)[C@@H](O)[C@@H](O)[C@H]3O)c(O)cc2o1 | > 46 µM (inactive)
Oc1ccc2c3c1O[C@@H]1[C@@H](O)CC[C@]4(O)[C@H](C2)N(CC2CCC2)CC[C@@]314 | > 46 µM (inactive)
CCOC(=O)c1cncn1[C@@H](C)c1ccccc1 | > 20.6 µM (inactive)
N[C@@H]1CCc2cc(O)c(O)cc2C1 | > 46 µM (inactive)
COc1ccc(C[C@@H]2NC[C@H](O)[C@H]2OC(C)=O)cc1 | > 46 µM (inactive)
CN1[C@@H]2CC[C@H]1CC(O[C@@H](c1ccccc1)c1ccccc1N)C2 (stereo not given in full) | > 46 µM (inactive)
C[N+]1(C)[C@@H]2CC(OC(=O)[C@@H](CO)c3ccccc3)C[C@@H]1[C@H]1O[C@H]12 (stereo not given in full) | > 9.22 µM (inactive)
CC(C)(C)c1ccc(O)c(C[N+](C)(C)C)c1 | > 9.22 µM (inactive)
NCC[Se][Se]CCN | > 9.22 µM (inactive)
Oc1cc2c(cc1O)[C@H]1c3ccccc3CN[C@H]1CC2 | > 46 µM (inactive)
NC(N)=Nc1ccc2[nH]c3c(c2c1)C[C@]1(O)[C@@H]2Cc4ccc(O)c5c4[C@]1(CCN2CC1CC1)[C@H]3O5 | > 46 µM (inactive)
CCN1C[C@@]2(C)CC[C@H](O)[C@@]34[C@@H]5C[C@H]6[C@H](O)[C@@H]5[C@](O)(C[C@@H]6OC)[C@H](C[C@@H]23)[C@H]14 | > 46 µM (inactive)
CCCN1CCC[C@H](c2cccc(C#N)c2)C1 | > 46 µM (inactive)
COC[C@H]1OC(=O)c2coc3c2[C@@]1(C)C1=C(C3=O)[C@H]2CCC(=O)[C@@]2(C)C[C@H]1OC(C)=O | > 46 µM (inactive)
C[C@@H](Cc1ccc2c(c1)OC(C(=O)O)(C(=O)O)O2)NC[C@H](O)c1cccc(Cl)c1 | > 46 µM (inactive)
O=c1cccc2n1C[C@H]1C[C@@H]2CN(CCO)C1 | > 46 µM (inactive)
